Measurements: a collection of fitness landscapes (doi:10.1016/j.celrep.2020.107928)
Over roughly 81,000 sequences, “one-hybrid fitness for binding NBS DNA” has its median near -0.1; the highest 2% begin near 0.36. What follows is part of a selection rich in the highest values, with near analogues and random picks from the rest.

B1: Caulobacter ParB omega fusion; a variant is named by its letters at X, in order, B8GW30 (parent)
chain: MESVVVGEPGMSEGRRGLGRGLSALLGEVDAAPAQAPGEQLGGSREAPIEILQRNPDQPRRTFREEDLEDLSNSIREKGVLQPILVRPSPDTAGEYQIVAGERAWRAAQRAGLKTVPIMVRELDDLAVLEIGIIENVQRADLNVLEEALSYKVLMEKFERTQENIAQTIGKSXSHVANXMRLLXLPDEVQSYLVSGELTAXHARAIAAAADPVALAKQIIEGGLSVRETEALARKAPNLSAGKSKGGRPPRVKDTDTQALESDLSSVLGLDVSIDHRGSTGTLTITYATLEQLDDLCNRLTRGI

Variants of: B1
Assay: one-hybrid fitness for binding NBS DNA (the Noc-binding site; scaled: cognate 1, non-cognate 0); higher = stronger binding
Conditions: with NBS DNA site
Procedure, shortened: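 Caulobacter ParB libraries with four specificity codons randomised were screened by bacterial one-hybrid selection in the E. coli USO strain, using a HIS3 reporter whose site lies 19 bp from the promoter. Selection ran for 48 hours at 37°C on M9 lacking histidine, with 0.1 mM IPTG and 5 mM 3-AT. Plasmids were Illumina-sequenced before and after selection, three replicate libraries were pooled, and variants with under 10 reads were dropped. Fitness is the log change in each variant's read ratio to wild type, rescaled against the cognate and non-cognate sites.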

Variant	one-hybrid fitness for binding NBS DNA
PNSR	≤ 0.2
QDFN	≤ 0.2
VVTR	≤ 0.2
ASAC	≤ 0.2
AKMS	≤ 0.2
VYSF	≤ 0.2
GLYG	≤ 0.2
HCDP	≤ 0.2
RLGN	≤ 0.2
RLDR	≤ 0.2
RLWR	0.248
RLSC	≤ 0.2
RLPR	≤ 0.2
RLGR	0.443
RLNR	0.526
RLSK	≤ 0.2
RLGH	≤ 0.2
RLSR	0.43
RLYR	0.385
RLNN	≤ 0.2
PRNP	≤ 0.2
HRFS	≤ 0.2
YKLT	≤ 0.2
CNVC	≤ 0.2

Variant	one-hybrid fitness for binding NBS DNA
CNLW	≤ 0.2
RLQY	≤ 0.2
RLHD	≤ 0.2
RLRR	0.673
RLHM	≤ 0.2
RLQR	0.43
RLIR	0.21
RLCR	0.412
RLCS	0.334
RLLR	0.32
RLQQ	≤ 0.2
RLHR	0.491
RLCN	≤ 0.2
HQQG	≤ 0.2
GCLR	≤ 0.2
YYLT	≤ 0.2
TQHV	≤ 0.2
RMVQ	≤ 0.2
WTKW	≤ 0.2
SRPI	≤ 0.2
QTYF	≤ 0.2
QPRF	≤ 0.2
QTDF	≤ 0.2
QRYF	0.227

Variant	one-hybrid fitness for binding NBS DNA
QTRF	0.446
QSRF	0.265
QRDF	≤ 0.2
QRRF	0.418
QCRF	0.423
NNNK	≤ 0.2
WGNT	≤ 0.2
AIMG	≤ 0.2
NWSC	≤ 0.2
HMTV	≤ 0.2
SYSV	≤ 0.2
RCDA	≤ 0.2
RPNA	≤ 0.2
RSDA	≤ 0.2
RCNA	0.298
RRDA	0.463
RRNA	0.679
VHDS	≤ 0.2
RQYA	≤ 0.2
PMCY	≤ 0.2
RFCR	≤ 0.2
RICN	≤ 0.2
RHCH	≤ 0.2
RCCR	0.45

Variant	one-hybrid fitness for binding NBS DNA
RPCR	≤ 0.2
RSCH	≤ 0.2
RSCR	0.38
RHCP	≤ 0.2
RICH	≤ 0.2
RHCR	0.37
RSCN	≤ 0.2
RICR	0.369
TYVA	≤ 0.2
SMNL	≤ 0.2
VKSS	≤ 0.2
NEES	≤ 0.2
WCYR	≤ 0.2
AMGT	≤ 0.2
RKCR	0.552
RKCD	≤ 0.2
RKCH	≤ 0.2
SQRN	≤ 0.2
VTPF	≤ 0.2
LTHI	≤ 0.2
PWLV	≤ 0.2
QQFC	≤ 0.2
QQKG	0.437
QQFG	≤ 0.2

Variant	one-hybrid fitness for binding NBS DNA
QQRC	0.455
QQKY	0.63
QQVG	≤ 0.2
QQVC	≤ 0.2
QQYC	≤ 0.2
QQVY	≤ 0.2
QQNC	0.265
QQDY	≤ 0.2
QQKC	0.449
RRWI	0.2
GLIT	≤ 0.2
LTTA	≤ 0.2
AREP	≤ 0.2
GRTD	≤ 0.2
PMHT	≤ 0.2
PPTR	≤ 0.2
KSNL	≤ 0.2
THKH	≤ 0.2
WPSG	≤ 0.2
GFYT	≤ 0.2
QQKS	0.714
QQVS	0.33
QQRY	0.597
QQYM	≤ 0.2

Variant	one-hybrid fitness for binding NBS DNA
NQKS	≤ 0.2
QQRM	0.459
QQFY	≤ 0.2
QQFM	≤ 0.2
QQYY	≤ 0.2
QQKN	0.464
TWEG	≤ 0.2
PTGW	≤ 0.2
RYQK	≤ 0.2
KVTF	≤ 0.2
WKWG	≤ 0.2
DWIC	≤ 0.2
LTTQ	≤ 0.2
SPPV	≤ 0.2
QQYK	≤ 0.2
QQKM	0.476
QQAK	≤ 0.2
QQRK	0.499
QQDM	≤ 0.2
QQVM	≤ 0.2
QQKK	0.506
QQDK	≤ 0.2
QQDG	≤ 0.2
QQRG	0.407

Variant	one-hybrid fitness for binding NBS DNA
QQPK	≤ 0.2
QQYG	≤ 0.2
ASHP	≤ 0.2
HWMG	≤ 0.2
ITPE	≤ 0.2
GQNS	≤ 0.2
TPEF	≤ 0.2
IIVG	≤ 0.2
NNMC	≤ 0.2
QQKD	0.345
QQKH	0.657
QQKP	0.336
SQHR	≤ 0.2
QCRI	0.407
IDNI	0.591
QRGI	0.37
IDPI	≤ 0.2
QRRI	0.43
IDCI	≤ 0.2
QCGI	≤ 0.2
QSRI	0.338
QPRI	≤ 0.2
QSGI	≤ 0.2
QREI	≤ 0.2

Variant	one-hybrid fitness for binding NBS DNA
QRYI	0.254
PDRM	≤ 0.2
MWKT	≤ 0.2
DTEY	≤ 0.2
DDNC	≤ 0.2
PMEV	≤ 0.2
FFGC	≤ 0.2
MTER	≤ 0.2
QTRI	0.478
QTYI	≤ 0.2
QRNI	0.403
QCNI	≤ 0.2
QTDI	≤ 0.2
QRDI	≤ 0.2
HLFS	≤ 0.2
RRGD	≤ 0.2
RRGS	0.55
RRGP	≤ 0.2
RRGH	0.44
RRGM	0.237
RRGN	0.324
PPPL	≤ 0.2
GQQS	≤ 0.2
RDPN	≤ 0.2

Variant	one-hybrid fitness for binding NBS DNA
DGTL	≤ 0.2
SCPT	≤ 0.2
RTKM	0.303
RTVR	0.416
RTKG	0.223
RTKR	0.866
WTEY	≤ 0.2
YTWG	≤ 0.2
PYNR	≤ 0.2
QHQN	≤ 0.2
QCQS	0.448
QMQS	0.394
QPQS	≤ 0.2
QMQP	≤ 0.2
QSQS	0.36
QMQH	≤ 0.2
QHIS	0.258
QHQS	0.394
CTNW	≤ 0.2
LAHD	≤ 0.2
LHIV	≤ 0.2
RRMT	0.776
RTMG	≤ 0.2
RRMM	0.221

Variant	one-hybrid fitness for binding NBS DNA
RTMK	≤ 0.2
RKMM	≤ 0.2
RPMT	≤ 0.2
RSMT	0.305
RFMT	≤ 0.2
RRMY	0.338
RCMT	0.492
RTMT	0.491
RKMT	0.587
PHSL	≤ 0.2
GMRS	≤ 0.2
SYNI	≤ 0.2
EIAA	≤ 0.2
WPVG	≤ 0.2
AYDR	≤ 0.2
PHAW	≤ 0.2
RMGF	≤ 0.2
RMIT	0.253
RMGK	≤ 0.2
RMQP	≤ 0.2
RMRT	0.633
RMLT	0.347
RMST	0.483
RMGT	0.432

Variant	one-hybrid fitness for binding NBS DNA
RMSK	≤ 0.2
RMSG	≤ 0.2
RMQD	≤ 0.2
RMQT	0.371
NYTS	≤ 0.2
GQGC	≤ 0.2
AMCS	≤ 0.2
NVHT	≤ 0.2
RMYT	0.417
RMWT	0.348
RMPT	≤ 0.2
PILE	≤ 0.2
WLPE	≤ 0.2
CTVI	≤ 0.2
RAMV	≤ 0.2
RKCN	≤ 0.2
RPCS	≤ 0.2
RTCH	0.234
RCCS	0.46
RKCS	0.525
RTCP	≤ 0.2
RMCP	≤ 0.2
RMCD	≤ 0.2
RTCS	0.467

Variant	one-hybrid fitness for binding NBS DNA
RSCS	0.343
RKCP	≤ 0.2
RMCS	0.383
IART	≤ 0.2
NTSG	≤ 0.2
NVYS	≤ 0.2
KVTC	≤ 0.2
QPTP	≤ 0.2
RWEY	≤ 0.2
ARSD	≤ 0.2
RCSW	≤ 0.2
RTFR	0.441
RTAH	≤ 0.2
RTAR	0.548
RTFS	0.339
RTAN	≤ 0.2
RTFN	≤ 0.2
VCRV	≤ 0.2
RISE	≤ 0.2
TSIF	≤ 0.2
HHVS	≤ 0.2
SALW	≤ 0.2
HAHM	≤ 0.2
QQMS	0.368

Variant	one-hybrid fitness for binding NBS DNA
QQMP	≤ 0.2
QQMT	0.499
QQMD	≤ 0.2
QQMH	0.222
QQMF	≤ 0.2
QQMK	≤ 0.2
QQMR	0.584
QQMN	≤ 0.2
TPTE	≤ 0.2
MRFN	≤ 0.2
SLPK	≤ 0.2
RCHW	≤ 0.2
TPGK	≤ 0.2
QQAH	0.284
QQAT	0.482
QQFT	0.435
QQAD	≤ 0.2
DQFT	≤ 0.2
